In the library only some 4.4% were active in any assay of this set; here they are far more common.
TIM10 inh: growth inhibitors of isogenic TIM10 control yeast, primary screen, counter-screen for tim10-1 yeast inhibitor project, luminescence, uHTS; S. cerevisiae TIM10 strain growth, BacTiter-Glo luminescence, 24 h; inhibition, % at 10 µM; actives 1.4% (n = 330,000); AID 463195, 2010;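 active means inhibition of 40% or more at the single tested concentration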;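 further: wild-type TIM10 isogenic control strain grown at permissive 25 °C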
tim23-1 inh: growth inhibitors of tim23-1 mutant yeast, primary screen, luminescence, uHTS | S. cerevisiae tim23-1 growth, BacTiter-Glo luminescence, 24 h | inhibition, % at 20 µM | AID 463212, 2010 | actives 1.3% (n = 330,000);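 active means growth inhibition of the mutant yeast at or above 50%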;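 further: temperature-sensitive mutant grown at 25 °C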
tim10-1 inh: growth inhibitors of tim10-1 mutant yeast, primary screen, luminescence, uHTS | actives 2.2% (n = 330,000) | S. cerevisiae tim10-1 ts strain growth, BacTiter-Glo, 24 h | inhibition, % at 20 µM;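 active means inhibition of at least 40%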;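 further: mutant grown at 25 °C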
PfHsp90 yeast 2: growth inhibition of PfHsp90-expressing yeast, primary screen, antimalarial PfHsp90 inhibitor project, S. cerevisiae, BacTiter-Glo luminescence, single point, set 2 | BacTiter-Glo ATP, 48 h; yeast lacking PDR1 and PDR3 efflux regulators | inhibition, % at 9.4 µM | actives 0.32% (n = 310,000) | AID 504621, 2011;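 active means every replicate shows inhibition above about 80%, whatever the replicate mean, limit read from the data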
SKKanGAS inh: S. pyogenes SKKanGAS growth inhibitors in kanamycin, primary screen, streptokinase expression inhibitor project, SKKanGAS strain, BacTiter-Glo luminescence. 6 h. inhibition, % at 7.5 µM. actives 1.3% (n = 300,000). AID 1662, 2009;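 active means mean replicate score, as percent of positive control median, at least 50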;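 further: strain carries kanamycin resistance gene driven by streptokinase promoter and grows in 40 µg/ml kanamycin; loss of luminescence reflects streptokinase promoter inhibition or plain growth inhibition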
Numbers stand for hits; n = inactive; x = no result shown.

SMILES	TIM10 inh	tim23-1 inh	tim10-1 inh	PfHsp90 yeast 2	SKKanGAS inh
CC(C)(C)NC(=O)COc1coc(CN2CCN(Cc3ccccc3)CC2)cc1=O	n	n	n	n	n
O=C(O)c1cccc(N/N=C/C2=C(Cl)c3cc(Cl)ccc3SC2)c1	x	x	x	n	106
CCOP(=O)(OCC)/C(=N/OC(=O)c1ccc(Cl)cc1Cl)C(N)=O	n	n	n	n	n
CCn1c(SCC(=O)Nc2ccccc2Br)nnc1-c1cnccn1	n	n	n	n	n
COc1cccc(-c2nnc(Nc3nc4c(F)cccc4s3)o2)c1	n	n	n	n	68
CN1C(=O)/C(=C/c2ccc(C(F)(F)F)cc2)Sc2ccc(C(=O)N3CCN(c4ccccn4)CC3)cc21	n	n	n	n	104
CCC(=O)NC(=S)Nc1ccc(S(=O)(=O)NC2CCCCC2)cc1	n	n	n	n	n
Cc1cc(C)c2c(ccc3ccccc32)n1	x	x	x	n	x
O=C(COC(=O)c1ccc([N+](=O)[O-])s1)Nc1cccc(S(=O)(=O)NC2=NCCCCC2)c1	n	n	n	n	n
CC[C@]12c3[nH]c4cc(-c5ccco5)ccc4c3CCN1C(=O)[C@@H](CC(=O)NC(C)(C)C)C[C@@H]2C(=O)N1CCN(C(=O)C2CC2)CC1	n	n	n	n	x
O=C(OCc1nnc(-c2ccc(Cl)cc2)o1)c1ccc(O)cc1	n	n	n	n	n
Cn1nc(-c2ccccc2)c(CSc2ccccc2Cl)c1Cl	n	n	n	n	75
Cc1c(C)c2cc(Cl)c(OCC(=O)NCCCn3ccnc3)cc2oc1=O	n	n	n	n	n
Cc1ccc(Oc2ccc3c(c2)C(=O)N(c2ccc(S(=O)(=O)Nc4nccs4)cc2)C3=O)cc1	n	n	n	n	93
CCN(c1ccccc1)S(=O)(=O)c1cccc(C(=O)N(C)CC(=O)Nc2ccc(F)c(F)c2F)c1	x	x	x	n	x
CC(C)(C)C(=O)NC(=S)NNC(=O)c1sc2ccccc2c1Cl	n	n	n	99	100
CCCOc1ccc(/C=C/c2c([N+](=O)[O-])c(=O)n(C)c(=O)n2C)cc1	n	n	n	n	50
O=[N+]([O-])c1ccc(O)c(-c2cc(C(F)(F)F)nc(-c3ccccc3)n2)c1	n	n	n	n	94
CC(=O)Nc1ncc(N=Nc2cccc(C(F)(F)F)c2)s1	n	n	n	n	n
O=c1cc(N2CCCCC2)c(-c2ccccc2)nn1Cc1c(Cl)cccc1Cl	n	n	n	n	107
COc1cccc(Nc2nnc(SCC3CCCCO3)s2)c1 (centres undefined)	n	n	n	n	n
COc1cc(NC(=O)CCc2c(C)noc2C)c(Cl)cc1C(=O)O	n	n	n	n	x
N#C/C(=C\c1ccncc1)C(=O)Nc1ccc(C(=O)O)cc1	n	n	n	n	n
CSc1ccc(CN2CCC(Oc3ccc(C(=O)N4CCCC4)cc3)CC2)cc1	n	n	n	n	n
Brc1cc2c(cc1C1Nc3ccccc3C3C=CCC31)OCO2 (centres undefined)	n	n	n	n	64
SMILES	TIM10 inh	tim23-1 inh	tim10-1 inh	PfHsp90 yeast 2	SKKanGAS inh
COc1ccccc1NC(=O)NNC(=O)CCc1ccccc1	n	n	n	n	n
CC(C)(C)OC(=O)C[C@H]1C/C=C\C[C@@H](CC(=O)NCCO)C(=O)N[C@H](Cc2ccccc2)COC1=O	n	n	n	n	x
O=[N+]([O-])c1ccc2c(c1)-c1ccccc1C2=NO	x	x	x	105	x
C[C@H]1c2cccc(O)c2C(O)=C2C(=O)[C@]3(O)C(O)=C(C(N)=O)C(=O)[C@@H](N(C)C)C3[C@@H](O)C21 (some centres undefined)	n	n	n	n	105
CN(c1ccccc1)S(=O)(=O)c1ccc(NC(=O)c2ccco2)cc1	n	n	n	n	n
O=C(Nc1ccc(C(=O)N2CCCCC2)cc1)C1=CSCCO1	n	n	n	n	n
Cc1nn(Cc2c(Cl)cccc2Cl)c(C)c1NC(=O)c1cn(-c2ccccc2)nc1-c1ccccc1	n	n	n	n	63
CC(C)CNC(=O)CSc1ccc(S(=O)(=O)N2CCN(C)CC2)cn1	n	n	n	n	x
CC1CCN(C(=O)CSc2nnc3c(n2)[nH]c2ccccc23)CC1	n	n	n	n	n
C/C(=N\NC(=O)c1ccc(Cl)c(Cl)c1)c1ccc(Br)s1	n	n	n	n	88
Nc1ncc(Br)cc1S(=O)(=O)Nc1cc(C(F)(F)F)cc(C(F)(F)F)c1	n	n	n	n	64
COC(=O)c1ccc(Oc2nc3ccccc3n3c(C)nnc23)cc1	n	n	n	n	53
CCOC(=O)c1c(-c2ccc(C)o2)csc1NC(=O)COC(=O)c1ccc(NC(N)=O)cc1	n	n	n	n	68
CN(Cc1ccccc1)C(=O)C(C(=O)c1ccc(F)cc1)n1cc(Cl)ccc1=O (centres undefined)	n	n	n	n	n
COc1ccccc1Nc1nc(N)nc(CSC(=S)N2CCN(c3ccccc3)CC2)n1	n	n	n	n	n
CC1CCN(C2CC(=O)N(c3ccc(Br)cc3Br)C2=O)CC1 (centres undefined)	n	n	n	107	n
Clc1cccc2c1Sc1ccccc1CC2N1CCNCC1 (centres undefined)	n	n	n	n	n
CCOc1ccccc1N1CCN(C(=O)c2cccc(-c3ccc(O)cc3)c2)CC1	n	n	n	104	n
COc1ccc2nc(SC(C)C(=O)NC3CCCCC3)[nH]c2c1 (centres undefined)	n	n	n	n	x
Cc1cccc(C)c1NC(=O)COC(=O)c1ccc([N+](=O)[O-])o1	n	n	n	87	n
COC(=O)c1ccc(N2C(=O)CC(N(C)Cc3ccccc3)C2=O)cc1 (centres undefined)	n	n	n	104	n
O=C(O)COc1ccccc1C(Nc1cccnc1)c1cc(Cl)c2cccnc2c1O (centres undefined)	n	n	n	n	n
COc1ccc(C(=O)NNC(=S)NC(=O)C(C)(C)C)cc1	n	n	n	n	68
CC(C)C(=O)NC(c1cccc([N+](=O)[O-])c1)c1ccc2cccnc2c1O (centres undefined)	n	n	n	119	n
CC(Oc1ccccc1)C(=O)Nc1nc(-c2ccccn2)cs1 (centres undefined)	n	n	n	x	x
SMILES	TIM10 inh	tim23-1 inh	tim10-1 inh	PfHsp90 yeast 2	SKKanGAS inh
Cc1cc(C)c2c(N=NN3CCOCC3)[nH]nc2n1	n	n	n	102	n
CN(C)c1ccc(N2C(=NC(=O)COc3ccccc3)SC3CS(=O)(=O)CC32)cc1 (centres undefined)	n	n	n	n	n
Cc1ccc2c(c1)N(C(=O)CCC(=O)N1CCC(C(N)=O)CC1)CC(C)O2 (centres undefined)	n	n	n	n	n
COc1ccccc1NS(=O)(=O)c1cc(C(=O)N2CC(C)CC(C)C2)ccc1C (centres undefined)	n	n	n	102	n
CCc1ccc(CN(C)Cc2nc(-c3cccc(Cl)c3)no2)nc1	n	n	n	n	62
C=C1C(=O)C23CCC4C(C)(C(=O)OC)CCCC4(C)C2CCC1(O)C3 (centres undefined)	x	x	x	104	x
Cc1sc(NC(=O)C2C3C=CC(C3)C2C(=O)O)c(C(N)=O)c1-c1ccc(C(C)C)cc1 (centres undefined)	n	n	n	n	53
O=C(OCc1ccccc1)c1ccc(NCc2cc(O)ccc2O)cc1	x	x	x	108	x
O=C(O)CN1C(=O)/C(=C\c2cc([N+](=O)[O-])ccc2OCc2ccccc2Cl)SC1=S	n	n	n	n	55
